Screens as filed in PubChem BioAssay.
D2 PAM-1: Beta-Arrestin HTS for Positive Allosteric Modulators of the Human D2 Dopamine Receptor: Potentiators. potentiation, % (concentration not given with the values). D(2) dopamine receptor (Homo sapiens), P14416. DiscoveRx D2 beta-arrestin cells, luminescence, 90 min; 100% = 57 uM dopamine signal. 360,000 tested, 0.23% active; in the data active = potentiation above about 50%
Target sequence (P14416 whole entry, looked up): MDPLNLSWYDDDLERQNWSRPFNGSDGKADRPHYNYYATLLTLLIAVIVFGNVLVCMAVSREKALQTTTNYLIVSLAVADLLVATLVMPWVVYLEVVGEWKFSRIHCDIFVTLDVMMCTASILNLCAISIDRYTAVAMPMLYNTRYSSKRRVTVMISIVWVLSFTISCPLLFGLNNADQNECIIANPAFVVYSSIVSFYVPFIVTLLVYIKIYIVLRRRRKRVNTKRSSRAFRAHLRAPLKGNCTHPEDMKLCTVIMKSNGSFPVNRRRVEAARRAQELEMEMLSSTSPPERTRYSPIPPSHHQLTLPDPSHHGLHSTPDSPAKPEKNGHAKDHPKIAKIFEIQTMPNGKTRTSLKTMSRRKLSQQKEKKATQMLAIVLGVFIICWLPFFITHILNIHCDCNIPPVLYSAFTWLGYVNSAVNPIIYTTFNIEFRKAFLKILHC
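PathHunter D2 cells, attached overnight at 37 deg C, received compound in DMSO plus dopamine at EC20 (50 nM final) for 90 min at 37 deg C. Beta-arrestin recruitment was read as luminescence after 1 h with detection reagent at ambient temperature.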
D2 ag-1: HTS Assay for Allosteric Agonists of the Human D2 Dopamine Receptor: Primary Screen for Agonists. 340,000 tested, 0.53% active. AID 485358, 2010. activation, % at 2 µM. D(2) dopamine receptor (Homo sapiens), P14416. HEK293 T-REx D2 cells, calcium flux agonist mode;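 active = activation over 3 SD above normal in the single-dose calcium agonist read, cut at about 30% in these data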; also: 0% is about no effect
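HEK293 Trex D2 cells, tetracycline-induced, o/n 30 C 5% CO2; no-wash Ca dye, RT 30–90 min; 10-cycle baseline, 23 nl cpd added, kinetic Ca read 180 s; agonist hits = positive Ca response.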
D2 antagonist: HTS Assay for Allosteric Antagonists of the Human D2 Dopamine Receptor: Primary Screen for Antagonists | D(2) dopamine receptor (Homo sapiens), P14416 | HEK293 TREx D2 cells, calcium flux, dopamine EC80 | inhibition, % at 10 µM | 340,000 tested, 2% active | AID 485344, 2010; in the data active = inhibition above about 30%; inactive = below that, where a call was filed; also: 0% is about no effect
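Tetracycline-induced HEK293 TREx cells expressing D2 receptor forced-coupled to calcium signalling, loaded with no-wash calcium dye. Compounds added and calcium flux read 180 s, then dopamine added at EC80 and read a further 180 s.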
D2 ag-2: Beta-Arrestin HTS for Positive Allosteric Modulators of the Human D2 Dopamine Receptor: Agonists | DiscoveRx PathHunter D2 beta-arrestin, luminescence, 90 min; 100% = 57 uM dopamine signal | activation, % (test concentration not listed) | 360,000 tested, 0.084% active; in the data active = activation above about 40%
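Agonist mode: compounds alone added to overnight-plated D2 PathHunter cells for 90 min at 37 C, with 57 uM final dopamine (EC100) defining full response. Beta-arrestin recruitment detected by chemiluminescent reagent, read after 1 h at ambient temperature.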
D2 PAM-2: HTS Assay for Positive Allosteric Modulators of the Human D2 Dopamine Receptor: Primary Screen for Potentiators | D(2) dopamine receptor (Homo sapiens), P14416 | HEK293 T-REx D2, calcium flux, EC20 dopamine potentiation | potentiation, % at 10 µM | 340,000 tested, 0.34% active;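 active = potentiation over 3 SD above the plate norm, cut at about 30% in these data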; also: 0% is about no effect
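Cells plated with tetracycline inducer and held overnight at 30 C; calcium dye loaded 30–90 min at room temperature; baseline taken, compound added and read 180 s; EC20 dopamine then added and read 180 s.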
Starred values were filed as active, the others as inactive; ? = inconclusive; / = no result shown. Hits are enriched below; roughly 2.4% of the tested compounds scored in any of these assays.

SMILES	D2 PAM-1	D2 ag-1	D2 antagonist	D2 ag-2	D2 PAM-2
COc1cccc2c1OC1(C)CC2/C(=C(\C)O)C(=O)N1 (stereo not given)	-6	0	51*	-1	8
CC(C)CNC(=O)NC(=O)COc1ncnc2sccc12	1	0	37*	-2	6
Cc1c(Cl)cccc1NC(=O)CCOc1ccccc1	/	-3	/	/	15
O=C(Nc1ccccc1)Nc1ccccc1Br	-4	-4	42*	2	1
CCc1ccc(NC(=O)C(C)n2nnc3sc(-c4ccccc4)cc3c2=O)cc1 (stereo not given)	/	1	/	/	1
O=C(Nc1ccc2nc3n(c(=O)c2c1)CCCCC3)C(=O)N1CCN(c2ccc(F)cc2)CC1	-10	-1	34*	1	-4
Oc1ccccc1N1CCN(CC(O)COC2CCCc3ccccc32)CC1 (stereo not given)	-8	11	40*	-1	-22
C/C(CC(=O)N1CCN(C=O)CC1)=N\NC(=O)c1ccc([N+](=O)[O-])cc1	-2	0	3	6	3
CSc1cccc(NC(=O)Cn2ncn3c(cc4ccccc43)c2=O)c1	/	0	/	/	-10
O=C(O)c1cccc(N/N=C/c2sc(N3CCOCC3)nc2-c2ccccc2)c1	112*	-1	-12	13	8
COc1ccc(C(CCN2CCCC(C)C2)c2c(OC)cc(OC)c3c2OC(=O)CC3c2cc(OC)c(OC)c(OC)c2)cc1 (stereo not given)	-23	0	52*	2	-27
CCc1ccc(CNC(=O)c2sc3ncnc(N(C)C4CCCCC4)c3c2C)cc1	/	0	/	/	0
COc1ccc(NC(=O)C2CCN(c3cc(C)nc4c(-c5ccc(Cl)cc5)c(C)nn34)CC2)cc1	/	1	/	/	-4
O=C(Nc1nnc([C@H]2C[C@H](O)[C@@H](CO)O2)s1)c1cccc(Oc2ccccc2)c1	-4	/	/	-5	/
O=C(NC1CCCC1)C1CCC(CNS(=O)(=O)c2ccccc2)CC1 (stereo not given)	-7	-1	-4	-4	-2
CSc1nc(C)cc(/C=C\c2ccccc2)c1C#N	-15	-1	-8	-5	41*
Cc1cccc(C(=O)Nc2ccc(N3CC=C(c4ccccc4C)CC3)c(C(=O)O)c2)c1	/	0	/	/	-1
CCn1nc(CC(=O)Nc2ccc(-n3cnnn3)c(C)c2)c2ccccc2c1=O	-7	-1	1	-4	0
CCCCCCc1c(C)c2c(cc(C)c3c(C)coc32)oc1=O	/	0	/	/	-6
COc1ccc(N2CC(NC(=O)COc3ccccc3C)CC2=O)cc1OC (stereo not given)	/	0	/	/	8
Cc1cc(C)c(C(=O)OCc2csc(CC(=O)Nc3ccccc3C)n2)c(C)c1	0	0	-8	2	13
Cn1cc(/C=N/NC(=O)c2cc3cc(Br)ccc3o2)c2ccccc21	-9	0	66*	-3	-21
CCN1CCN(c2cc(C)c3cc(NC(=O)/C=C/c4ccc(C)cc4)ccc3n2)CC1	/	-1	/	/	/
COc1ccccc1C(=O)Nc1ccnn1C1CCN(Cc2csc(C(C)=O)c2)CC1	-28	1	32*	-2	-1
CCCCCn1c(NCc2ccccc2OC)nc2ccccc21	/	0	/	/	/
SMILES	D2 PAM-1	D2 ag-1	D2 antagonist	D2 ag-2	D2 PAM-2
Cc1nc(-c2cccc(NC(=O)COc3ccc(Cl)cc3)c2)cs1	-54	0	70*	-4	-16
CN(C)c1ccc(O)c2c1CC1CC3[C@@H](N(C)C)C(=O)C(C(N)=O)C(=O)[C@]3(O)C(=O)C1C2=O (stereo not given in full)	61*	/	/	?	/
O=C(CCN1CCN(Cc2ccccc2)CC1)Nc1ccc(OCc2ccccc2)cc1	-22	0	42*	0	-19
COC(=O)c1ccc(NC(=O)CN2CCN(CCO)CC2)cc1	-1	0	33*	0	-11
Cc1ccccc1NS(=O)(=O)c1ccc(C2CNC(=O)C2)cc1 (stereo not given)	-4	1	66*	0	/
COc1ccc2oc(C(=O)OCC(=O)N3CCCCC3)c(C)c2c1	0	-1	31*	-4	-1
COc1ccccc1CNC(=O)c1ccc2c(c1)nc(C)n2-c1cccc(C)c1	/	0	/	/	27
CCn1c(C(=O)NCc2ccc(OC)cc2)cc2sc(Cl)cc21	/	1	/	/	/
CNc1ccc2c3c(cccc13)C(=O)N(C)C2=O	18	128*	72*	5	-17
O=C1CSc2ccc(S(=O)(=O)NCc3ccc(Cl)cc3)cc2N1	0	0	36*	8	0
Cc1oc(-c2ccccc2F)nc1CN1CCC(C(=O)NCCc2ccccc2)CC1	/	2	/	/	-6
CCc1ccccc1NC(=O)CCn1cccn1	/	0	/	/	5
CSc1ccc(/C=N/n2c(C)nnc2C)cc1	0	2	35*	-2	1
CCN(CC)S(=O)(=O)c1nnc(NC(=O)COc2ccc(C)cc2)s1	/	0	/	/	8
O=C(CSC1=Nc2ccccc2N=C(c2ccc(F)cc2)C1)Nc1ccc(Cl)cc1	/	0	/	/	12
Cc1ccccc1OCCN1C(=O)C(=O)c2cccc(C)c21	-66	2	-1	-17	2
CNc1nc(C)nc(-n2nc(C)cc2C)n1	-3	0	35*	-5	-4
CC(C)Sc1n[nH]c2nc3c(c(=O)n12)C1(CCCC1)Cc1ccccc1-3	/	0	55*	/	-5
COc1ccc(S(=O)(=O)Cc2ccc(C(=O)N3CCN(Cc4ccccc4)CC3)o2)cc1	-3	3	0	1	6
COc1ccc(-c2cc3ccccc3oc2=O)cc1NC(=O)c1ccc([N+](=O)[O-])o1	101*	0	-13	11	-6
Cc1cc(C)nc(-n2nc(C)c3c2N(Cc2ccccc2C)C(=O)CC3c2ccc(Cl)cc2)n1 (stereo not given)	/	5	/	/	13
COc1ccc(CCNCCC(c2ccccc2)c2ccccc2)cc1OC	-46	/	/	-5	/
